TGFb SMAD3 inh = qHTS for Inhibitors of TGF-b; HepG2 CAGA-GFP TGF-b/SMAD3 reporter, GFP fluorescence, 18 h; TGF-beta stimulated, 500 pg/mL final; Potency, µM (series often up to 46.1 µM), inactives show at the top dose activity, negative = inhibition, most hits filed as inhibitors; 410,000 tested, 1.2% active; note: % is set by controls: 0 for no effect and ±100 for the full control effect; nearly all actives have a fitted effect of over 65% in size
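GFP signal (ex488/em500-530) from TGF-beta-stimulated HEPG2 CAGA-GFP cells, 500 pg/mL final, 18 h at 37 degrees C in DMEM plus 1% FBS, normalized to unstimulated and DMSO-stimulated controls.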
KB-V1 MDR tox = qHTS assay for MDR1-selective chemotherapeutics: Primary screen using the drug-selected MDR subline cells KB-V1. KB-V1 MDR cells viability, CellTiter-Glo, 72 h. Potency, µM (doses to about 46.1 µM), most hits filed as cytotoxic. 400,000 tested, 3.4% active. AID 1347076, 2019; note: % is set by controls: 0 for no effect and ±100 for the full control effect; nearly all actives have a fitted effect of over 60% in size
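Luminescent ATP read-out (CellTiter-Glo, 10 min) measures survival of drug-selected KB-V1 MDR cells after 72 h, 37 degrees C compound exposure. Medium: phenol-red-free DMEM, 10% FBS. Values from fitted concentration-response curves.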
HT1080NT lethal = qHTS for induction of synthetic lethality in tumor cells producing 2HG: qHTS for the HT-1080-NT fibrosarcoma cell line; HT-1080-NT fibrosarcoma viability, CellTiter-Glo ATP luminescence, 48 h; Potency, µM (series often up to 46.1 µM), without a hit: at the highest dose activity, negative = less viability, hits mostly cytotoxic; 360,000 tested, 1.6% active;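 note: NT is the 2HG producing partner of a matched IDH1 knockdown line; 0% = DMSO-treated cells and -100% = media-only wells without cells; nearly all actives have a fitted effect of over 55% in size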
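Fibrosarcoma NT cells, 750 per well in 5% FBS RPMI, were exposed to compound for 48 hours. Viability: CellTiter-Glo luminescence.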
KB-3-1 cytotox = qHTS assay for MDR1-selective chemotherapeutics: Primary screen using the parental adenocarcinoma cell KB-3-1; KB-3-1 viability, CellTiter-Glo ATP luminescence, 72 h; Potency, µM (titrated, usually from 46.1 µM), hits mostly cytotoxic; 400,000 tested, 1.4% active; note: % is set by controls: 0 for no effect and ±100 for the full control effect; nearly all actives have a fitted effect of over 60% in size
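Multi-concentration cytotoxicity screen in KB-3-1 cells grown in DMEM lacking phenol red with 10% FBS. After 72 h at 37 °C with compound, ATP-dependent luminescence was recorded.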
HT1080 IDH1KD tx = qHTS for induction of synthetic lethality in tumor cells producing 2HG: qHTS for the HT-1080-IDH1KD cell line; Potency, µM (titrated, usually from 46.1 µM), for the others: at the top dose activity, negative = toxicity, most hits filed as cytotoxic; HT-1080 IDH1 knockdown viability, ATP luminescence, 48 h; 360,000 tested, 2% active;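 note: 0% = DMSO wells and -100% = cell-free medium wells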
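In this qHTS, HT-1080 cells depleted of IDH1 are exposed for 48 h at 37 °C to compound titrations. Toxicity is scored from CellTiter-Glo luminescence, with DMSO as full viability and medium alone as none.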
HepG2 viability = qHTS for Inhibitors of TGF-b: Cytotox Counterscreen; HepG2 CAGA-GFP viability, ATP luminescence, 18 h; Potency, µM (series often up to 46.1 µM), for inactives: top-dose activity change, negative = cytotoxicity, usual class: cytotoxic; 410,000 tested, 0.76% active; AID 588856, 2011
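CellTiter-Glo luminescence gave cytotoxicity after 18 hours at 37 degrees C. The cells were HepG2 CAGA-GFP in 1% FBS DMEM, stimulated with 500 pg/mL TGF-beta after compound addition. %Activity was normalised to no-cell wells (complete cell-killing) and DMSO (no toxicity), and curves were fitted and classified.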
* = called active by the depositor; [ ] = dose if it differs, or a comment. Hits are enriched below; roughly 6.6% of the tested compounds scored in any of these assays. Calls come from the whole dose curve; as a rule, active = well fitted curve in the direction sought with a large enough effect; inconclusive = small, poorly fitted or top-dose-only effect, or another doubt; inactive = no such curve, though single readings can be large; an effect the other way counts as inactive or inconclusive. Potency is the fitted concentration of half-maximal effect.

COc1cc(CNC(=O)Nc2nc(C(N)Cc3ccc(C(F)(F)F)cc3)cs2)cc(OC)c1OC (centres undefined) was read as TGFb SMAD3 inh inconclusive, KB-V1 MDR tox inactive, HT1080NT lethal inconclusive, KB-3-1 cytotox inconclusive, HT1080 IDH1KD tx inconclusive and HepG2 viability -94.8%.
Screening Cn1c(=O)c(C#N)c(-c2ccc(F)cc2)c2cc(C(=O)c3cc(Cl)cc(Cl)c3O)cnc21 returned TGFb SMAD3 inh 17.8µM*, KB-V1 MDR tox inactive, HT1080NT lethal inconclusive, KB-3-1 cytotox inconclusive, HT1080 IDH1KD tx inconclusive and HepG2 viability -44.9%.
`CN(C)S(=O)(=O)c1cccc(-c2nnc(-c3ccccc3)o2)c1` gave TGFb SMAD3 inh 1.2%, KB-V1 MDR tox 23.1µM*, HT1080NT lethal -5.8%, KB-3-1 cytotox inactive, HT1080 IDH1KD tx -11.0% and HepG2 viability -4.6%.
Screening CCCC1=Nc2cc(C(=O)NCCOC)ccc2Sc2ccccc21 returned HepG2 viability 7.0%.
`OC[C@@H]1[C@@H](c2ccc(Cl)cc2)C(c2cccc(Cl)c2)=NN1c1ccccc1` gave TGFb SMAD3 inh 11.2µM*, KB-V1 MDR tox inconclusive, HT1080NT lethal inconclusive, KB-3-1 cytotox inactive, HT1080 IDH1KD tx -27.7% and HepG2 viability 12.6µM*.
Screening COc1cc(CNCCNC(=O)c2nonc2N)ccc1OCc1ccc(Cl)cc1 returned TGFb SMAD3 inh inconclusive, KB-V1 MDR tox inconclusive, HT1080NT lethal inconclusive, KB-3-1 cytotox inconclusive, HT1080 IDH1KD tx 16.4µM* and HepG2 viability -78.2%.
For COc1cccc(-c2cc(C(F)(F)F)nc(N3CCN(c4ccccc4)CC3)n2)c1 the results were TGFb SMAD3 inh 0.0%, KB-V1 MDR tox 16.4µM*, HT1080NT lethal inconclusive, KB-3-1 cytotox inconclusive, HT1080 IDH1KD tx 3.2% and HepG2 viability 6.0%.
`CCOC(=O)c1cc(-c2ccc(OC)cc2)n(CCC(=O)Nc2cccc(C)c2C)c1C` gave TGFb SMAD3 inh 0.0% and HepG2 viability -2.1%.
`Cc1cc(=O)c2ccccc2[nH]1` gave TGFb SMAD3 inh 3.7%, KB-V1 MDR tox inactive, HT1080NT lethal -12.1%, KB-3-1 cytotox inactive, HT1080 IDH1KD tx 3.1% and HepG2 viability -21.8%.
CCN(CC)CCNC(=O)c1sc2ncccc2c1-n1cccc1 was read as TGFb SMAD3 inh 0.2%, KB-V1 MDR tox inactive, KB-3-1 cytotox inactive and HepG2 viability -0.4%.
Screening CCOC(=O)c1sc(NC(=O)CCN2CCN(CC)CC2)c(C(=O)OCC)c1C returned TGFb SMAD3 inh inconclusive, KB-V1 MDR tox inactive, HT1080NT lethal 23.1µM*, KB-3-1 cytotox inactive, HT1080 IDH1KD tx 18.4µM* and HepG2 viability -103.2%.
Cc1ccc(C)c(S(=O)(=O)N2CCN(C(=O)CNC(=O)c3ccc4ccccc4c3)CC2)c1 was read as TGFb SMAD3 inh -14.9%, KB-V1 MDR tox 23.1µM*, HT1080NT lethal -18.7%, KB-3-1 cytotox inconclusive, HT1080 IDH1KD tx -17.9% and HepG2 viability -85.3%.
`COc1ccccc1C(=O)Nc1sc(Nc2ccccc2)nc1C(N)=O` gave TGFb SMAD3 inh 14.0%, KB-V1 MDR tox inactive, KB-3-1 cytotox inactive and HepG2 viability -59.6%.
Screening COc1cccc(S(=O)(=O)N2CCN(c3nc(-c4cccs4)nc4ccccc34)CC2)c1 returned HT1080NT lethal 10.9% and HT1080 IDH1KD tx 0.0%.
For Nc1nc(C(=O)N2CCOCC2)nn1S(=O)(=O)c1ccc(Cl)cc1 the results were TGFb SMAD3 inh -6.9%, KB-V1 MDR tox inactive, HT1080NT lethal 11.6%, KB-3-1 cytotox inactive, HT1080 IDH1KD tx 6.3% and HepG2 viability -23.4%.
Cn1c(=O)n(Cc2ccc(Cl)cc2)c(=O)c2c1nc1n2CCN1Cc1ccco1 was read as TGFb SMAD3 inh 0.0%, KB-V1 MDR tox 11.6µM*, HT1080NT lethal -9.6%, KB-3-1 cytotox inconclusive, HT1080 IDH1KD tx 1.3% and HepG2 viability -29.6%.
For Cc1ccc(NC(=O)CC2Sc3ccccc3NC2=O)c(C)c1 (centres undefined) the results were TGFb SMAD3 inh 13.6%, KB-V1 MDR tox inconclusive, KB-3-1 cytotox 16.4µM* and HepG2 viability 5.5%.
Screening CCOC(=O)C1CCN(C(c2ccc(OCC)cc2)c2c(O)cc(C)n(CCOC)c2=O)CC1 (centres undefined) returned TGFb SMAD3 inh 8.8%, KB-V1 MDR tox inactive, KB-3-1 cytotox inactive and HepG2 viability -0.2%.
Screening CCN(CC)S(=O)(=O)c1ccc(C)c(NC(=O)/C=C/c2cccs2)c1 returned TGFb SMAD3 inh -4.9%, KB-V1 MDR tox 8.2µM*, HT1080NT lethal 6.8%, KB-3-1 cytotox inactive, HT1080 IDH1KD tx 1.4% and HepG2 viability -10.0%.
For CCc1ccc(NC(=O)c2ccc(F)c(S(=O)(=O)N3CCN(c4cc(C)ccc4C)CC3)c2)cc1 the results were TGFb SMAD3 inh 0.5% and HepG2 viability 0.9%.
COc1ccc(NCc2nnc(SCC(=O)Nc3nc(-c4ccccc4)cs3)n2-c2ccccc2)cc1 was read as TGFb SMAD3 inh -12.6%, KB-V1 MDR tox inactive, HT1080NT lethal -8.9%, KB-3-1 cytotox 13µM*, HT1080 IDH1KD tx -12.2% and HepG2 viability -5.3%.
For O=C(NCc1ccc(F)cc1)c1c(O)nc2ccccn2c1=O the results were TGFb SMAD3 inh -4.2%, KB-V1 MDR tox inconclusive, KB-3-1 cytotox inconclusive and HepG2 viability -14.7%.

Screens from PubChem.
